Bioassay records as filed in PubChem.
Sampled rows, rich in hits. Any-hit rate of the full collection: about 0.9%.
TRb-SRC2 inh: inhibitors of human thyroid hormone receptor beta-SRC2 interaction; P10828; TRbeta-SRC2 peptide binding, fluorescence polarization; receptor liganded with 1 µM T3; Potency, µM (highest dose often 106 µM), actives largely listed as inhibitors; 280,000 compounds, 0.065% hits; AID 1469; note: nearly all actives have a fitted effect of over 50% in size
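Each compound concentration gave % activity, normalized to unbound and bound Texas Red SRC2 controls, from polarization read after 5 hr ambient incubation with T3-loaded human TRb LBD.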
APEX1 inh: blocks human APE1 abasic DNA cleavage | P27695 | recombinant APE1, TAMRA/BHQ-2 abasic DNA cleavage fluorescence | Potency, µM (titrated, usually from 65.8 µM), hits mostly inhibitors | 350,000 compounds, 0.35% hits | AID 2517; note: nearly all actives have a fitted effect of over 55% in size
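Compound pre-exposure to 0.75 nM APE1, 15 min at ambient temperature. Reaction initiated with 50 nM TAMRA/BHQ-2 THF substrate, read immediately in kinetic mode, 525 nm excitation, 598 nm emission.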
RGS12 GoLoco inh: inhibitors of human Gai1-RGS12 GoLoco interaction (red fluorophore). P63096. Gai1:RGS12 GoLoco peptide FP, rhodamine, 10 min. Potency, µM (highest dose often 61.6 µM), actives largely listed as inhibitors. 230,000 compounds, 0.44% hits. AID 880; active = well fitted inhibition curve with a large enough effect, not every such curve was filed as active; inactive = no such curve, though single readings can be large or run the other way; note: nearly all actives have a fitted effect of over 30% in size
RECQ1 inh-1: blocks DNA unwinding by human RECQ1; RECQ1 DNA unwinding, red fluorescence kinetic read; P46063; Potency, µM (highest dose often 57.3 µM), usual class: inhibitors; 240,000 compounds, 0.54% hits; AID 2549; note: nearly all actives have a fitted effect of over 30% in size
Target sequence (P46063 whole entry, looked up): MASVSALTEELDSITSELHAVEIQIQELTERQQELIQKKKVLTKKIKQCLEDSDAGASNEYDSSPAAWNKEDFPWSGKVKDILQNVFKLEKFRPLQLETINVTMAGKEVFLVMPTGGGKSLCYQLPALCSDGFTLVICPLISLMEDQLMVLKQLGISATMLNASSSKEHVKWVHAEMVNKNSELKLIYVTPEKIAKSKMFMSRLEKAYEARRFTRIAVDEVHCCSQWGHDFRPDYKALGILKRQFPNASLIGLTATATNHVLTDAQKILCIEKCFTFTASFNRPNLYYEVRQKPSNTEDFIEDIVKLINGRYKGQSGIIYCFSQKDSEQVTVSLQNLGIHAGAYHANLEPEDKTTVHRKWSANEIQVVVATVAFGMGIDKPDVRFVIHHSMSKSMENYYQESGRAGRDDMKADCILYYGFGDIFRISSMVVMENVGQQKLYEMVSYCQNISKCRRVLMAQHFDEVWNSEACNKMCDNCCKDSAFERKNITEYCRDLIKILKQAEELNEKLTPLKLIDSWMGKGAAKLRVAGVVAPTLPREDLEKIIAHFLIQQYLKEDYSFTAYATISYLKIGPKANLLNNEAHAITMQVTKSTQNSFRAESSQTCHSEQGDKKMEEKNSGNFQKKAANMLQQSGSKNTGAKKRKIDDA
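RECQ1T1 50 nM; forked duplex (20 bp + 30-nt ss tails) 200 nM, ATP 2 mM final; pH 8.0, 2 mM MgCl2, 2.5 ug/ml poly(dI-dC); 15 min compound preincubation; discontinuous kinetic read over 2 h at RT.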
TexasRed fluor: alters Texas Red total fluorescence, flagging assay interference | TRb/SRC2 Texas Red total fluorescence interference | AID 1479 | 280,000 compounds, 0.29% hits | Potency, µM (series often up to 106 µM); active = well fitted curve in either direction with a large enough effect; inconclusive = small, poorly fitted or top-dose-only effect
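Human TRβ ligand-binding domain (0.6 uM) and Texas Red SRC2 peptide (20 nM) in Tris buffer with 1 uM T3 and 5% DMSO were incubated with pinned compound for 5 hr at ambient temperature. Total fluorescence was computed as S + 2P (555/632 nm).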
BLM helicase inh: blocks DNA unwinding by human BLM helicase; P54132; recombinant BLM DNA unwinding, fluorescence dequenching; Potency, µM (titrated, usually from 56.1 µM), actives largely listed as inhibitors; 350,000 compounds, 0.2% hits; AID 2528; note: nearly all actives have a fitted effect of over 35% in size
RECQ1 inh conf: confirmation of human RECQ1 helicase inhibitors. RECQ1 helicase DNA unwinding, fluorescence. shares compounds with RECQ1 inh-1. AID 2708. Potency, µM (top dose mostly 229 µM), most hits filed as inhibitors. 610 compounds, 28% hits; note: nearly all actives have a fitted effect of over 45% in size
RECQ1 ADP FP: ADP displacement flagged in RECQ1 inhibitor counter-screen; AID 2711; 530 compounds, 27% hits; ADP fluorescence polarization displacement counterscreen; Potency, µM (highest dose often 228 µM), most hits filed as inhibitors; shares compounds with RECQ1 inh-1; note: nearly all actives have a fitted effect of over 45% in size
RECQ1 inh-2: confirmation of human RECQ1 helicase inhibitors. shares compounds with RECQ1 inh-1. recombinant RECQ1 DNA unwinding, red fluorescence. Potency, µM (highest dose often 119 µM), actives largely listed as inhibitors. 1,100 compounds, 15% hits. AID 504841; note: nearly all actives have a fitted effect of over 50% in size
Numbers stand for hits; n = inactive; u = inconclusive; x = no result shown. Unless noted, calls come from the whole dose curve; as a rule, active = well fitted curve in the direction sought with a large enough effect; inconclusive = small, poorly fitted or top-dose-only effect, or another doubt; inactive = no such curve, though single readings can be large; an effect the other way counts as inactive or inconclusive.

SMILES | TRb-SRC2 inh | APEX1 inh | RGS12 GoLoco inh | RECQ1 inh-1 | TexasRed fluor | BLM helicase inh | RECQ1 inh-2 | others
CC1(COc2ccc(C[C@H]3SC(=O)NC3=O)cc2)CCCCC1 | n | n | n | n | n | n | x
S=C(S)NCCNC(=S)S | n | x | x | x | u | x | x
Cc1noc(C)c1COc1ccc(C(=O)NCc2ccccn2)cc1 | n | n | n | n | n | n | x | RECQ1 inh conf=n;RECQ1 ADP FP=u
COc1ccc(/C=N/N(C)C2=NS(=O)(=O)c3ccccc32)cc1 | x | n | x | x | x | n | x
OCC1OC(n2cnc3c(Cl)nc(Cl)nc32)C(O)C1O (stereo unspecified) | n | n | n | n | n | n | x
C=CCNC(=O)c1cc2c(=O)c3ccccc3oc2nc1C | n | n | n | 28.2µM | n | n | n
COc1ccc2c3c(cccc13)C(=O)N(O)C2=O | n | n | n | n | n | n | x
COc1cc(OC)cc(C(=O)NCC(=O)OCC(=O)/C=C2/N(C)c3ccccc3C2(C)C)c1 | n | n | n | n | n | n | x
Cc1cc(C)cc(NC(=O)c2nnn(Cc3cc(C)ccc3C)c2N)c1 | n | n | n | 1.8µM | n | n | n | RECQ1 inh conf=u;RECQ1 ADP FP=u
c1ccc(Nc2cccc3c(Nc4ccccc4)cccc23)cc1 | n | n | n | u | n | n | n
Cc1ccc(N2CC(C(=O)OCC(=O)c3ccc[nH]3)CC2=O)cc1 (stereo unspecified) | x | n | x | x | x | x | x
COc1ccc(C(=O)NCCCN2CCOCC2)cc1S(=O)(=O)N1CCCc2ccccc21 | n | n | n | 39.8µM | n | n | n
Cc1ccc(C)c2[nH]c(=O)c(CN(Cc3ccc4c(c3)OCO4)Cc3nnnn3Cc3ccco3)cc12 | n | u | n | 22.4µM | n | n | n
Cc1sc(NC(=O)c2ccco2)c(C(c2cccnc2)N2CCN(c3ccc(F)cc3)CC2)c1C (stereo unspecified) | n | n | n | 39.8µM | n | n | u
COc1cc(/C=N/N2C(=O)CSC2=S)cc(Br)c1O | u | u | n | 35.5µM | u | n | x | RECQ1 inh conf=u
O=C(CCCc1nc2ccccc2s1)NC1CCOC1=O (stereo unspecified) | n | n | n | n | n | n | x
C#CCn1c(=NC(=O)c2ccc(S(=O)(=O)N3CCc4ccccc4C3)cc2)sc2cc(S(N)(=O)=O)ccc21 | n | n | n | n | n | n | x | RECQ1 inh conf=n;RECQ1 ADP FP=u
COc1cc(/C=C2\SC(=S)N(NC(=O)c3ccc(O)cc3)C2=O)ccc1O | x | n | x | x | x | n | x
CC(=O)Nc1ccccc1-c1nc2ccccc2n(CC(=O)Nc2cccc(C(F)(F)F)c2)c1=O | n | x | x | x | n | n | x
COc1ccc(-c2noc(-c3ccc(N4CCN(c5ccc(OC)cc5)CC4)c([N+](=O)[O-])c3)n2)cc1 | n | x | x | x | n | n | x
Cc1[nH]c2ccccc2c1N=Nc1ccc(F)cc1 | n | n | n | n | n | n | x
Cc1ccc2c(c1)C(=O)OC2=O | n | x | x | x | n | x | x
O=c1c2ccccc2c(C=Nc2ccccc2O)c(O)n1-c1nccs1 | n | n | n | n | n | n | x
Cn1c(N)c(C(=O)COC(=O)C2CC(O)CN2S(=O)(=O)c2ccc(Cl)cc2)c(=O)n(C)c1=O (stereo unspecified) | n | n | n | n | n | n | x | RECQ1 inh conf=n;RECQ1 ADP FP=n
O=C(Nc1nc2ccc(SC(F)F)cc2s1)c1ccc(NS(=O)(=O)c2ccc(F)c(F)c2)cc1 | n | n | n | u | n | n | u
CCOc1ccc(NC(=O)c2sc3nc4n(c(=O)c3c2C)CCCC4)cc1 | n | x | x | x | n | n | x
